Experimental data as given in PubChem BioAssay.
The source made the active and inactive calls. The rule behind the calls is not given here.

test: inhibitors of hydroxyurea-induced Chk1 phosphorylation, primary screen, imaging, HeLa, phospho-Chk1 nuclear intensity (AID 1187); conditions: hydroxyurea-induced phospho-Chk1 immunofluorescence imaging, higher = more signal; note: test concentration not given here

**Q.** Which z-score does the source give for `O=C1OCCC=C[C@H]2OC34C=CCN(Cn5nnc6ccccc65)C(=O)[C@H]3N(CCCCCCO)C(=O)[C@@H]4C12` (stereo not given in full) here?
**A.** -0.21 (inactive)

**Q.** With `O=C1C[C@@](C(=O)NCCN2CCOCC2)(c2ccc([N+](=O)[O-])cc2)[C@@H](c2ccc(CO)cc2I)N1C1CCCCC1` as the compound, how does the z-score read?
**A.** 0.245 (inactive)

**Q.** Which z-score does the source give for `NC(=O)N1C(=O)C2C(C1=O)C1C=C(CCCO)C2C(c2cccs2)N1Cc1cccc(OC(F)(F)F)c1` (stereo not given) here?
**A.** -0.334 (inactive)

**Q.** For `C=C(/C(=C/C[C@H](OC(C)=O)c1ccccc1OCCO)c1cc(C(=O)OC)ccc1OC)C(C)C`, which z-score is on record?
**A.** -0.292 (inactive)

**Q.** Which z-score does the source give for `CCCC[C@@H](O)C1=C(COc2ccccc2)C[C@H]2C(=O)N(C)C(=O)[C@H]2[C@H]1CO` here?
**A.** -1.41 (inactive)

**Q.** With `O=C1NC(=O)C2C1C=CC(C(O)c1cccc3ccccc13)N2Nc1ccc(Cl)cc1Cl` (stereo not given) as the compound, how does the z-score read?
**A.** 0.3 (inactive)

**Q.** With `COc1ccc(-c2cc3c(c(CCc4ccccc4)n2)[Si](C(C)C)(C(C)C)OC3)cn1` as the compound, how does the z-score read?
**A.** 0.236 (inactive)

**Q.** With `COC(=O)[C@@]1(Cc2ccc(F)cc2)[C@H]2c3cc(C(=O)N4CCCC4)n(CCc4ccc(O)c(O)c4)c3C[C@H]2CN1C(=O)c1ccccc1` as the compound, how does the z-score read?
**A.** 0.303 (inactive)

**Q.** Which z-score does the source give for `CC1=C[C@@]2(CO)C(=O)[C@]3(CO3)[C@@H]1[C@H]1[C@]2(C)C=C(CO)C(=O)[C@]12CO2` here?
**A.** -0.35 (inactive)

**Q.** For `O=C(NCC(F)(F)F)[C@@H]1c2ccccc2C(=O)N(Cc2ccc(OC(F)(F)F)cc2)[C@H]1c1ccc(CO)cc1`, which z-score is on record?
**A.** -0.383 (inactive)

**Q.** Which z-score does the source give for `COC(=O)Cn1c(C(=O)N(C)C)cc2c1C[C@H]1CN(C(=O)c3ccccc3)[C@@](Cc3ccc(F)cc3)(C(=O)OC)[C@@H]21` here?
**A.** 1.08 (inactive)

**Q.** With `COc1ccc([Si](C)(C)[C@H]2[C@H](CC(=O)N(CCO)Cc3ccccc3)O[C@@]3(C(=O)N(Cc4cccc(N5CCOC5=O)c4)c4ccccc43)[C@@H]2C)cc1` as the compound, how does the z-score read?
**A.** -0.157 (inactive)

**Q.** Which z-score does the source give for `COCCCNC(=O)[C@]1(CCS(=O)(=O)c2ccccc2)N=C(c2ccc(OCCCO)cc2)O[C@@H]1c1ccccc1CN=[N+]=[N-]` here?
**A.** -0.618 (inactive)

**Q.** For `[N-]=[N+]=Nc1ccccc1C[C@]1(C(N)=O)N=C(c2ccc(OCCCO)cc2)O[C@H]1c1ccccc1N=[N+]=[N-]`, which z-score is on record?
**A.** -0.683 (inactive)

**Q.** For `C#CCN([C@@H](Cc1ccc(O)cc1)C(=O)OC)[C@@H](/C=C/C1CC1)[C@H](O)Cc1ccccc1`, which z-score is on record?
**A.** -0.368 (inactive)

**Q.** For `CN(C)c1ccc(C(O)C2C=CC3C(=O)N(c4ccccc4)C(=O)C3N2Nc2ccc([N+](=O)[O-])cc2)cc1` (stereo not given), which z-score is on record?
**A.** -0.576 (inactive)

**Q.** Which z-score does the source give for `NCCCCCCNC(=O)[C@@H]1C[C@@H]2C(=O)N[C@@H](CCCCN)C(=O)N2[C@@H]1c1cccc(OCCO)c1` here?
**A.** -0.269 (inactive)

**Q.** Which z-score does the source give for `CCOC(=O)C1=CC[C@@H](c2ccc(OCc3ccccc3)c(OC)c2)N(S(=O)(=O)c2ccc(C)cc2)[C@H]1c1ccc(SC)cc1` here?
**A.** -0.768 (inactive)

**Q.** For `COC(=O)[C@@]1(Cc2ccccc2)[C@H]2c3cc(C(=O)N(C)C)n(Cc4c(CO)[nH]cc(C)c4=O)c3C[C@H]2CN1C(=O)c1ccccc1`, which z-score is on record?
**A.** 0.0707 (inactive)

**Q.** With `CN1C(=O)C2C=CC(C(O)COCc3ccccc3)N(N(c3ccccc3)c3ccccc3)C2C1=O` (stereo not given) as the compound, how does the z-score read?
**A.** -0.35 (inactive)

**Q.** For `CCC[C@@H]1C[C@@]1(CCC)[C@@H](NC(=O)OCc1ccccc1)c1ccc(-c2ccccc2)cc1`, which z-score is on record?
**A.** 0.198 (inactive)

**Q.** Which z-score does the source give for `COCCOC(=O)N1C(=O)[C@@]2(c3cc(C#CC4=CCCCC4)ccc31)[C@H](c1ccc(OCCO)cc1)N1[C@H](c3ccccc3)[C@H](c3ccccc3)OC(=O)[C@H]1[C@@H]2C(=O)NC[C@H](O)c1ccccc1` here?
**A.** 0.576 (inactive)

**Q.** With `C=C(CCCC)/C(=C/C[C@@H](OC(=O)c1ccncc1)c1ccccc1OCCO)c1cnc2ccccc2c1` as the compound, how does the z-score read?
**A.** -0.0646 (inactive)

**Q.** For `CC1CC/C=C\[C@H]2OC34C=CCN(C(C)C)C(=O)[C@H]3N(CCCCCCO)C(=O)[C@@H]4C2C(=O)O1` (stereo not given in full), which z-score is on record?
**A.** 0.631 (inactive)

**Q.** Which z-score does the source give for `O=C1C2C=CC(C(O)c3ccc(Br)cc3)N(Nc3ccccc3F)C2C(=O)N1c1ccccc1` (stereo not given) here?
**A.** -0.909 (inactive)

**Q.** With `COC(=O)[C@@]1(Cc2ccc(OC)cc2)[C@H]2c3cc(C(=O)N4CCCC4)n(Cc4cccc5ccccc45)c3C[C@H]2CN1C(=O)c1ccccc1` as the compound, how does the z-score read?
**A.** -0.684 (inactive)

**Q.** Which z-score does the source give for `CCOC(=O)C1CCCCN1` (stereo not given) here?
**A.** 0.0121 (inactive)

**Q.** With `COc1ccc([Si](C)(C)[C@H]2[C@H](CCn3cc([C@H](O)c4ccccc4)nn3)O[C@@]3(C(=O)N(Cc4ccc(N5C(=O)c6cccc7cccc5c67)cc4)c4ccccc43)[C@@H]2C)cc1` as the compound, how does the z-score read?
**A.** -0.162 (inactive)

**Q.** With `[N-]=[N+]=NCc1ccccc1C[C@@]1(C(=O)N2CCOCC2)N=C(c2ccc(OCCCO)cc2)O[C@@H]1c1ccccc1` as the compound, how does the z-score read?
**A.** 0.608 (inactive)

**Q.** For `COC(=O)C(CC#Cc1ccc2c(c1)[C@]1(C(=O)N2)[C@H](C(=O)N2CCN(c3ncccn3)CC2)[C@H]2C(=O)O[C@H](c3ccccc3)[C@H](c3ccccc3)N2[C@@H]1c1ccc(OCCO)cc1)C(=O)OC`, which z-score is on record?
**A.** -0.285 (inactive)

**Q.** Which z-score does the source give for `[N-]=[N+]=Nc1ccccc1[C@@H]1OC(c2ccc(OCCCO)cc2)=N[C@]1(Cc1ccccc1)C(=O)NCC(O)CO` (stereo not given in full) here?
**A.** -0.228 (inactive)

**Q.** With `CCCC[C@@H]1C[C@H]1[C@@H](NC(=O)c1cccs1)c1ccc(C(F)(F)F)cc1` as the compound, how does the z-score read?
**A.** 0.516 (inactive)

**Q.** For `COC(=O)[C@@]1(Cc2ccc(OC)cc2)[C@H]2c3cc(C(=O)N(C)C)n(CCO)c3C[C@H]2CN1C(=O)c1ccccc1`, which z-score is on record?
**A.** 0.524 (inactive)

**Q.** With `CCOC(=O)C[C@H]1[C@H](OC(=O)Cc2ccc3c(c2)OCO3)[C@@H](NC(=O)CC(C)C)c2cc(OCCCO)ccc2N1C(=O)Cc1ccc(OC)cc1` as the compound, how does the z-score read?
**A.** -0.401 (inactive)

**Q.** With `O=C1NC(=O)C2C1C=CC(C(O)c1ccco1)N2Nc1ccccn1` (stereo not given) as the compound, how does the z-score read?
**A.** -0.0488 (inactive)
